Source: PubChem BioAssay (NCI)
This is part of a sample that, as a whole, favours compounds with a hit. Of some 83,000 tested, about 20% had one in any assay.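 48-hour exposure, single concentration, 96-well plates; percent growth endpoint where 0 means no net growth. Active: below 10.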 Active and inactive are the calls of the source.

What was measured:
Test in all cases: NCI-60 one-dose screen, 48 h (100 = growth as untreated, 0 = no growth, -100 = all killed)
Conditions in all cases: 10 µM unless noted
[1] = test system: T-47D breast
[2] = test system: BT-549 breast
[3] = test system: MDA-MB-435 melanoma
[4] = test system: SW-620 colon
[5] = test system: MCF7 breast
[6] = test system: HCT-116 colon
[7] = test system: HCC-2998 colon
[8] = test system: KM12 colon

Measured: growth

CCCCN(CCCC)c1ccc(C(=N)c2ccc(N(CCCC)CCCC)cc2)cc1
active: [1] -31.3% | [2] -7.68% | [3] -72.4% | [4] -84% | [5] -85.5% | [6] -99.9% | [7] -96.7% | [8] -95.1%

C=C(C)[C@@H]1C[C@H](O)Cc2cc(F)ccc2N1
inactive: [1] 95.6% | [2] 98.1% | [3] 97.7% | [4] 91.9% | [5] 103% | [6] 92.9% | [7] 118% | [8] 106%

COc1ccc(Nc2[nH]n3c(=O)cc(C)nc3c2C(N)=O)c(OC)c1
inactive: [1] 79.8% | [2] 95.3% | [3] 114% | [4] 93.3% | [5] 92.7% | [6] 97.8% | [7] 108% | [8] 101%

COc1cc(-c2nn(-c3cccc(NC(=O)c4ccccc4)c3)cc2-c2ccncc2)ccc1Cl
active: [2] 1.29% | [3] -57.9% | [5] 4.67% | [6] 8.58%
inactive: [1] 21.8% | [4] 18.4% | [7] 20.1% | [8] 12.3%

CCN(CC)c1ccc(CNc2ccnc3ccccc23)cc1
inactive: [1] 29% | [2] 45.4% | [3] 48.2% | [4] 70.8% | [5] 33.3% | [6] 30.3% | [7] 36.9% | [8] 73.6%

CC(C)CSc1nc(NN)c(C#N)c(-c2ccc(F)cc2)n1
inactive: [1] 66.7% | [2] 85.3% | [3] 78.9% | [4] 91.9% | [5] 73.8% | [6] 68.9% | [7] 54.4% | [8] 58.1%

COC(=O)c1cc2cc(-c3ccc(OC)cc3)cnc2[nH]1
inactive: [1] 34.1% | [2] 18.6% | [4] 18.6% | [5] 15.9% | [6] 13.8% | [7] 51.1% | [8] 11.4%
active: [3] -23.7%

COc1ccc(-c2nc(/C=N/Nc3cc(C)nc4ccc(Br)cc34)c(C)o2)cc1
active: [1] -42.1% | [3] -95.6% | [4] -86.6% | [5] -75.2% | [6] -74.6% | [7] -67.1% | [8] -90.4%
inactive: [2] 91%

Nc1cccc(Cl)c1N
inactive: [1] 54.6% | [2] 97.6% | [3] 106% | [4] 101% | [5] 39.6% | [6] 100% | [7] 84.2% | [8] 99.5%

CCN(CC)c1ccc2[nH]c3c(C(N)=O)cc(=O)c(=O)c=3oc2c1
active: [1] -0.924% | [3] -4.76% | [4] 9.8% | [5] -31.5% | [6] -10.9% | [7] -5.4% | [8] 9.09%
inactive: [2] 38.9%

CCN(CC)CCCC(C)Nc1c2ccc(Cl)cc2nc2cc(OC)c(OC)cc12 (configuration not stated)
inactive: [1] 61.9% | [2] 55.3% | [7] 18.1%
active: [3] -81.8% | [4] -25.2% | [5] 0.0607% | [6] -42.5% | [8] 8.52%

CCOC(=O)c1cc(C(=O)c2cc(OC)c(OC)c(OC)c2)n2c1ccc1ccccc12
inactive: [1] 11.1% | [2] 66.9% | [4] 18.8% | [5] 12.1% | [6] 25.8% | [7] 69.5% | [8] 28.5%
active: [3] -54.6%

COc1ccc2c(c1)[nH]c(=O)c1c3cc(C)c(C)cc3cn21
inactive: [7] 15.7%
active: [1] -24.4% | [2] 0.0621% | [3] -60.8% | [4] -52.8% | [5] 3.58% | [6] -35.9% | [8] -87.7%

C=C1c2nc3ccccc3n2C=C(c2ccc(Cl)cc2)N1Cc1ccccc1
inactive: [1] 66% | [2] 142% | [3] 98.1% | [4] 86.9% | [5] 63% | [6] 63% | [7] 89.2% | [8] 86.9%
